Assay outcomes deposited in PubChem BioAssay by National Center for Advancing Translational Sciences (NCATS).
HP1b chromo inh = HTS for Inhibitors of HP1-beta Chromodomain Interactions with Methylated Histone Tails; AlphaScreen HP1-beta / biotin-H3K9me3 peptide binding; Potency, µM (series often up to 114 µM), for inactives: at the highest dose activity change, negative = inhibition, usual class: inhibitors; 0.56% of 390,000 active; note: potency is the fitted concentration of half-maximal effect; nearly all actives have a fitted effect of over 70% in size
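HP1-beta protein (50 nM final) preincubated 30 min at room temperature with biotinylated H3(1-18)K9me3 peptide (50 nM) in PBS pH 7.4, 0.01% Tween-20, then compound added for 30 min. AlphaScreen streptavidin donor/nickel chelate acceptor beads (10 ug/mL final), 30 min dark, luminescence read.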
BAZ2B inh = qHTS Assay for Inhibitors of BAZ2B; Bromodomain adjacent to zinc finger domain protein 2B (Homo sapiens), Q9UIF8; AlphaScreen BAZ2B-H3K14Ac peptide displacement; Potency, µM (highest dose often 114 µM), inactives show top-dose activity change, negative = inhibition, hits mostly inhibitors; 4.4% of 360,000 active; note: potency is the fitted concentration of half-maximal effect; % is set by controls: 0 for no effect and ±100 for the full control effect; nearly all actives have a fitted effect of over 60% in size
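Inhibition is scored as reduced AlphaScreen emission. The BAZ2B/b-H3(5-23)K14Ac complex (50 nM each) in PBS pH 7.4, 0.01% Tween-20 meets compound (up to 110 uM) for 30 min at RT before bead addition.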
JMJD2A Tudor inh = qHTS Assay for Inhibitors of JMJD2A-Tudor Domain; Lysine-specific demethylase 4A (Homo sapiens), O75164; AlphaScreen JMJD2A-Tudor / H3K4me3 peptide binding; Potency, µM (series often up to 114 µM), without a hit: at the highest dose activity change, negative = inhibition, most hits filed as inhibitors; 4.4% of 390,000 active; AID 504339, 2011; note: potency is the fitted concentration of half-maximal effect; % is set by controls: 0 for no effect and ±100 for the full control effect; nearly all actives have a fitted effect of over 50% in size
Target sequence (O75164 whole entry, looked up, the tested form may be a part): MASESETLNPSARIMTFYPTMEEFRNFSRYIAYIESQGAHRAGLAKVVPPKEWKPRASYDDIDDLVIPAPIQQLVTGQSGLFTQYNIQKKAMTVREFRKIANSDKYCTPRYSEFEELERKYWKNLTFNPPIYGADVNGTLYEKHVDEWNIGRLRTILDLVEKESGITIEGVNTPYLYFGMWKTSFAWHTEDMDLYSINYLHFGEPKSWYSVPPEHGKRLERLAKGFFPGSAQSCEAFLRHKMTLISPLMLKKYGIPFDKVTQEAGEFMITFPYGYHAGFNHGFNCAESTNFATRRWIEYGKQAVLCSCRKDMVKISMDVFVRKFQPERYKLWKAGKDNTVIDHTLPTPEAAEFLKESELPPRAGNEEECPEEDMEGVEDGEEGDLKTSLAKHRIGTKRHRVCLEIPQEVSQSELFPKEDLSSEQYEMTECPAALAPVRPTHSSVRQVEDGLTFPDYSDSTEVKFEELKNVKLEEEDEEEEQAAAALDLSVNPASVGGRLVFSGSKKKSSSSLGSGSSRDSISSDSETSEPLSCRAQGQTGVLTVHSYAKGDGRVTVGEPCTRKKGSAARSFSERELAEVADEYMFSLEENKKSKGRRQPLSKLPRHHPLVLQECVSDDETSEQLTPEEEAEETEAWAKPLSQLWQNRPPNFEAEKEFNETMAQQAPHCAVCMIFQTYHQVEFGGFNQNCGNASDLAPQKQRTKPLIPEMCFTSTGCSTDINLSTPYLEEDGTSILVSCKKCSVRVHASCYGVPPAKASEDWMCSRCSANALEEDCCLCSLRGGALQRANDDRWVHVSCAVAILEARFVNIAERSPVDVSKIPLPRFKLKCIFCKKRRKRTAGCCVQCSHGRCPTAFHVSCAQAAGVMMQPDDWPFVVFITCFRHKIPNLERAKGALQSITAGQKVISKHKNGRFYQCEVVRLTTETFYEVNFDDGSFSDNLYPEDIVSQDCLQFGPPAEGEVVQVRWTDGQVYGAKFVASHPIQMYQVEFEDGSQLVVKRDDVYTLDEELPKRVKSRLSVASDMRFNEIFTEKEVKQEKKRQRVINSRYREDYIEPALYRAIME
JMJD2E inh = qHTS Assay for Inhibitors of Human Jumonji Domain Containing 2E (JMJD2E); Lysine-specific demethylase 4E (Homo sapiens), B2RXH2; JMJD2E catalytic domain, FDH-coupled NADH fluorescence (FDH is formaldehyde dehydrogenase); Potency, µM (top dose mostly 57.1 µM), for the others: at the top dose activity change, negative = inhibition, actives largely listed as inhibitors; 1.6% of 230,000 active; AID 2147, 2009; active = well fitted inhibition curve with a large enough effect, not every such curve was filed as active; inconclusive = small, poorly fitted or top-dose-only effect, or another doubt; inactive = no such curve, though single readings can be large or run the other way;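 note: potency is the fitted concentration of half-maximal effect; 0% = wells with enzyme and -100% = buffer wells without enzyme; nearly all actives have a fitted effect of over 50% in size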
PI5P4K alpha inh = qHTS for Inhibitors of phosphatidylinositol 5-phosphate 4-kinase (PI5P4K). 1.2% of 330,000 active. PI5P4Kalpha enzyme, ADP-Glo luminescence, 60 min; hits give low values. Phosphatidylinositol 5-phosphate 4-kinase type-2 alpha (Homo sapiens), P48426. max response, %; active = max response of -50% or lower; inconclusive = between -30% and -50%; inactive = -30% or higher; note: value at the top dose of about 77 µM; % is set by controls: 0 for no effect and ±100 for the full control effect
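ADP-Glo luminescence end-point read after a 60 min room-temperature kinase reaction of PI5P4Kalpha plus substrate, initiated with ATP at 5 microM final. Buffer: 0.038 M HEPES pH 7.4, EGTA, 0.1% CHAPS, 5% DMSO.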
L3MBTL1 block = qHTS Assay for the Inhibitors of L3MBTL1 | Potency, µM (titrated, usually from 57.1 µM), inactives show top-dose activity, negative = inhibition, most hits filed as inhibitors | AlphaScreen L3MBTL1–H3K9me1 peptide binding | 0.66% of 230,000 active; note: potency is the fitted concentration of half-maximal effect; % is set by controls: 0 for no effect and ±100 for the full control effect; nearly all actives have a fitted effect of over 60% in size
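AlphaScreen proximity signal between nickel-chelate acceptor and streptavidin donor beads (final 10 ug/mL) reports binding of 50 nM L3MBTL1 to 75 nM biotin-H3 K9me1 peptide; complex incubated with compounds 30 min at room temperature; cefsulodin titration as control.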
The depositor's hits bear a star; ? = inconclusive; . = no result given; [ ] = dose if it differs, or a comment. Compounds with a hit are over-represented: about 5.7% of the library has one in this group of screens. Unless noted, calls come from the whole dose curve; as a rule, active = well fitted inhibition curve with a large enough effect; inconclusive = small, poorly fitted or top-dose-only effect; inactive = no such curve, though single readings can be large or run the other way.

SMILES | HP1b chromo inh | BAZ2B inh | JMJD2A Tudor inh | JMJD2E inh | PI5P4K alpha inh | L3MBTL1 block
O=C(NCCOc1ccccc1)c1ncn[nH]1 | -9.1% | 50.1µM* | 39.8µM* | 0.7% | . | -22.5%
CCCCN(C(=O)c1cccc(S(=O)(=O)N2CCCC2)c1)c1c(N)n(CCC)c(=O)[nH]c1=O | 30.2% | 8.0% | -12.8% | . | 0.5 | 3.5%
COc1ccc(-n2nc([N+](=O)[O-])c(=NCc3cccnc3)n2O)cc1 | 20.7% | -9.0% | -15.4% | 7.7% | 6.0 | 12.9%
COc1ccc2c(C)c(CCC(=O)NCc3ccc(Cl)cc3)c(=O)oc2c1C | 23.8% | -1.9% | -9.4% | . | . | .
O=C(Nc1ccc(N2CCCC2)cc1)c1ccc(Br)cc1 | 12.5% | ? | -31.0% | . | ? | -7.3%
Cn1ccsc1=NC(=O)c1ccc([N+](=O)[O-])o1 | ? | -30.4% | 56.2µM* | . | -59.9* | .
Cc1cccc(CN2CCc3c([nH]c4ccccc34)C2)c1 | 44.7µM* | 50.1µM* | 20µM* | . | 1.8 | .
C=CCOC(/C=C/c1ccccc1)C[Si](C)(C)C (configuration not stated) | -0.3% | . | -17.9% | . | . | .
COc1cccc(NC(=O)CSc2nnc(Cc3cccn3C)n2-c2ccc(F)cc2)c1 | 13.5% | 50.1µM* | ? | -10.5% | 5.6 | -6.4%
COc1ccc2sc(N(CCCN(C)C)C(=O)c3ccc(S(=O)(=O)N4CCCc5ccccc54)cc3)nc2c1 | ? | 28.2µM* | 20µM* | . | 0.3 | -20.7%
O=C1NN(c2ccccc2)C(=O)/C1=C\c1cccc(OC(=O)c2cccs2)c1 | 3.3% | 56.2µM* | ? | -4.7% | ? | .
Cc1ccc(-n2nc(CO)c(C(=O)NCCCc3ccccc3)n2)cc1C | 29.1% | 1.3% | 18.9% | . | . | .
O=C(C1CCCCC1)N1CCN=C1SCc1cccc([N+](=O)[O-])c1 | -11.2% | ? | -24.8% | 3.9% | 2.0 | 2.3%
COc1ccc(CN(CCc2ccccc2)Cc2ccccc2)cc1OC | ? | 79.4µM* | 10µM* | . | 20.7 | 63.2%
N#Cc1c(-c2cccs2)cc(-c2cccs2)[nH]c1=O | 20.4% | -0.9% | -3.4% | ? | -7.7 | .
CCCn1c2ccccc2c2cnn(CC(=O)NCCc3ccc(C)cc3)c(=O)c21 | 10.6% | 6.3% | -17.8% | . | . | .
CC(C)c1ccc(NC(=O)Cn2c(=O)n(CCc3ccccc3)c(=O)c3ccccc32)cc1 | 29.0% | -0.7% | -11.6% | . | . | .
COc1cc(/C=C/C(=O)NC(=O)c2ccccc2O)ccc1O | 11.1% | -19.8% | -12.4% | . | -0.1 | .
CN(C)c1ccc(N=Nc2ccc(C(=O)O)cc2)cc1 | -25.3%[57 µM] | 35.5µM* | 25.1µM* | . | ? | .
Cc1[nH]c2ccccc2c1/C=N/n1cnnc1 | -7.9% | 13.5% | -2.7%[11.4 µM] | 0.9% | -7.3 | 4.9%
O=C(CC1CCCCC1)NCCOc1ccccc1 | 16.6% | -1.8% | 50.1µM* | 4.3% | -13.7 | 6.9%
CCOc1cc(/C=C/C(=O)O)ccc1OCCO | 4.1% | -13.3% | 35.5µM* | ? | -21.5 | 2.8%
Cc1cccc(N2CCN(C3=NC(=O)/C(=C\c4cn[nH]c4-c4ccccc4)S3)CC2)c1 | 22.8% | -2.2% | -3.5% | ? | -28.8 | 7.2%
COc1ccccc1CNC(=O)Cn1cccc1C(=O)c1ccccc1C | 16.3% | -24.2% | -34.4% | . | -14.1 | .
Cc1ccccc1NC(=O)CSc1ccsc1[N+](=O)[O-] | ? | 39.8µM* | 25.1µM* | -1.9% | -89.7* | 25.1µM*
SMILES | HP1b chromo inh | BAZ2B inh | JMJD2A Tudor inh | JMJD2E inh | PI5P4K alpha inh | L3MBTL1 block
O=C(CC1Nc2ccccc2NC1=O)NCCCN1CCCCCC1 (configuration not stated) | 13.5% | -28.6% | 31.6µM* | ? | 1.5 | 0.4%
COc1cc(/C=C2\C(=N)N3N=C(S(C)(=O)=O)SC3=NC2=O)ccc1OCCOc1ccc(C)cc1 | ? | -31.7% | -18.5% | . | ? | .
Nc1c(Cl)ncnc1N/N=C/c1ccnc2ccccc12 | 9.2% | 5.1% | 6.4%[57.1 µM] | -5.0% | -2.7 | 7.2%
O=C(CSc1nc2ccccc2c(=O)n1Cc1ccccc1)Nc1ccc(Br)cc1C(=O)O | 10.6% | 50.1µM* | -27.9% | . | -74.7* | .
O=C(CNS(=O)(=O)c1ccc(C(=O)N2CCCCC2)cc1)N1CCCCC1 | -6.6% | -18.1% | 56.2µM* | 13.5% | -8.4 | .
O=C(COC(=O)C1CC(=O)N(Cc2ccccc2)C1)Nc1ccc(Cl)cc1F (configuration not stated) | 31.7% | -14.8% | -4.8% | -5.4% | -2.5 | -4.9%
COc1ccc(Br)cc1/C=N/NC(=O)CN1CCCCC1 | 25.9% | 2.2% | 1.3% | . | -1.7 | 22.5%
O=C(O)CSc1cc(NS(=O)(=O)c2cccc([N+](=O)[O-])c2)c2ccccc2c1O | 10µM* | ? | -35.3%[11.4 µM] | ? | -29.1 | ?
COc1ccc(C)cc1NC(=O)CSc1ccc(-c2sc(C)nc2C)nn1 | 26.8% | -22.4% | -6.2% | . | 2.3 | .
CO/N=C/C=C1/N(C)c2ccccc2C1(C)C | 15.8% | ? | -13.4% | -4.8% | 14.3 | -21.3%
O=C1NC(=S)NC1=Cc1ccccc1O | 15.2%[57 µM] | . | -13.8% | . | -14.8 | .
O=C(C[n+]1cc(Br)cc2ccccc21)c1ccccc1 | 7.6% | ? | ? | . | -0.9 | -0.3%
O=C(NC1CC(=O)N(c2cccc(F)c2)C1)C(c1ccccc1)c1ccccc1 (configuration not stated) | 37.1% | 3.3% | 1.0% | . | . | .
COc1ccc(NCCNc2ccc(OC)cc2)cc1 | -18.2% | 50.1µM* | ? | -10.6% | . | -25.5%
COc1cc(-c2c(C#N)c(N)nc3c2CCCC3)ccc1O | -6.7% | -11.8% | -28.8%[11.4 µM] | -3.0% | ? | -2.0%
S=c1[nH]nc(-c2ccccn2)n1/N=C/c1c(Cl)cccc1Cl | -17.9% | 22.4µM* | 3.55µM* | -7.3% | -16.1 | 20µM*
OC(CN1CCNCC1)Cn1ccc2ccccc21 (configuration not stated) | . | ? | . | . | . | -6.9%
CC(C)c1nc(N(C)S(C)(=O)=O)nc(-c2ccc(F)cc2)c1/C=C/C(O)CC(O)CC(=O)O (configuration not stated) | . | . | . | -2.1% | . | .
COCc1c(C(=O)N/N=C\c2ccccn2)nnn1-c1nonc1N | 24.3% | 39.8µM* | 79.4µM* | . | -7.3 | .
CCC(=O)Nc1ccccc1-c1nc2ccccc2n(CC(=O)c2ccc(Cl)cc2)c1=O | 27.8% | ? | -16.2% | . | . | .
